# Bioassay records (PubChem BioAssay)
# Sampled rows, rich in hits. Any-hit rate of the full collection: about 1.8%.
# Pemphigus Ab inh: inhibitors of pemphigus antibody binding to DSG3, primary screen, biochemical, bead-based, flow cytometry, scFv-GFP. 310,000 tested, 0.48% active. DSG3-coupled beads, scFv-anti-DSG3-GFP binding; hits give low values. binding (percent of control), % at 10 µM. AID 588358, 2011. Desmoglein-3 (Homo sapiens), P32926;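 active means binding more than 3 SD below its plate's average and above zero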;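 further: hits lower antibody fragment binding to DSG3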
# HDAC3 inh: HDAC3 deacetylase inhibitors, primary screen, biochemical, fluorescence, cell-free homogeneous. Histone deacetylase 3 (Homo sapiens), O15379. recombinant HDAC3, fluorogenic peptide/trypsin coupled. inhibition, % at 8.3 µM. 320,000 tested, 0.15% active. AID 2718, 2010; in the data active means inhibition above about 26%, passing the limit was not always enough
# Target sequence (O15379 whole entry, looked up): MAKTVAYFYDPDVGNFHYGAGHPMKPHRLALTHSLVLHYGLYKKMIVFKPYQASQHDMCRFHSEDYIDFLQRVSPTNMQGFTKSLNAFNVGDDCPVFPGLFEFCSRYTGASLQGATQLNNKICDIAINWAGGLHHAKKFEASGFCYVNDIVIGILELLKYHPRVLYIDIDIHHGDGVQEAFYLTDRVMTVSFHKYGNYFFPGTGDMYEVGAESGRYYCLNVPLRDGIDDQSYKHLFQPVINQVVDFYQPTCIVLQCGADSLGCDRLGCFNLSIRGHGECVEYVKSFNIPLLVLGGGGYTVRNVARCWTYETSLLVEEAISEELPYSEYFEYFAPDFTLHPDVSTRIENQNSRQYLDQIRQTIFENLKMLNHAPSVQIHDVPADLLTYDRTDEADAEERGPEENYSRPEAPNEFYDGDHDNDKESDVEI
# LANA-H2B inh: blockers of LANA interaction with H2A/H2B – biochemical, FP readout, HTS, primary screen; AID 2629, 2010; Protein LANA1 (Human herpesvirus 8 type P (isolate GK18)), Q9QR71; 320,000 tested, 0.6% active; inhibition, % (concentration not given with the values); cell-free LANA-H2A/H2B peptide, fluorescence polarization; in the data active means inhibition mostly above about 10%, no sharp cut-off; inactive means mostly below about 6.7%
# GRK2 aptamer HTS: compounds blocking aptamer binding on GRK2 – biochemical, human GRK2, bead flow cytometry, HTS, primary screen | FAM-aptamer displacement from GRK2 | inhibition of aptamer binding, % at 10 µM | 330,000 tested, 0.59% active | AID 488847, 2010;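 active means inhibition of aptamer binding above 40%, roughly 3 SD of noise, on plates passing a quality check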;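 further: median bead fluorescence of bound FAM aptamer so fluorescent compounds give negative values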
# PKD1 kinase inh: inhibitors of human PKD1 kinase, biochemical, fluorescence polarization. 200,000 tested, 0.056% active. inhibition, % (test concentration not listed). PKD1 kinase fluorescence polarization assay
# VLA-4 inh: inhibition in human VLA-4 binding assay, primary screen, VLA-4 allosteric modulator project, MLPCN library, flow cytometry, VLA-4 expressing cells; Integrin alpha-4 (Homo sapiens), P13612; ligand binding flow cytometry; inhibition, % (about 7 µM as worked out from the volumes in the protocol); 330,000 tested, 0.2% active; AID 2557, 2010
# * hit, by the source's call; · = not tested or not shown; + = active, no number. Unless noted, no stated cut-off is given here; in the data, active means inhibition above about 50%; inactive means the rest.
SMILES,Pemphigus Ab inh,HDAC3 inh,LANA-H2B inh,GRK2 aptamer HTS,PKD1 kinase inh,VLA-4 inh
Cn1c(O)c(N=NC(=O)CNC(=O)c2ccccc2)c2ccccc21,-36*,3,1,1,·,-1
CCOc1ccc(C(=O)NC2CCN(C(=S)Nc3ccccc3C)CC2)cc1,-5.5*,0,-3,0,-7,-10
CCOc1ccc(C(C)=O)cc1COc1ccc(C)nc1[N+](=O)[O-],·,-4,0,0,·,-30
CCOc1ccccc1OCCOc1ccc(F)cc1,115,-1,26*,0,1,5
O=C(Nc1ccc2c(c1)OCO2)C1CCN(c2ccc(S(=O)(=O)N3CCOCC3)cc2)CC1,66*,3,-1,0,3,17
O=C(CN1CCN(c2ccc(O)cc2)CC1)Nc1ccc(S(=O)(=O)N2CCCC2)cc1,73*,0,2,0,·,-4
COC(=O)CSc1nnc(CCc2ccccc2)n1C,108,-1,11*,4,·,0
COc1ccc(Cl)cc1C(=O)C1CCCN(Cc2cnc(N3CCOCC3)s2)C1 (centres undefined),28*,8,0,1,0,6
COc1ccc(CCN2C(=NC(=O)CC(C)C)SC3CS(=O)(=O)CC32)cc1OC (centres undefined),·,-2,22*,3,·,9
CC1(C)CC(=O)c2cnc(NC3CC3)nc2C1,95,4,18*,0,6,6
N#CC1=C2SCN(c3ccccc3)CN2C(=O)CC1c1c(Cl)cccc1Cl (centres undefined),89,61*,0,0,0,-6
Cc1ccc(OCc2nnc(SC(C)C(=O)O)n2Cc2ccccc2)cc1 (centres undefined),77,-2,11*,2,3,-1
Cc1nn(CC(=O)Nc2ccc3nc4n(c(=O)c3c2)CCCC4)c(C)c1[N+](=O)[O-],·,1,-4,5,·,-1
COc1ccc(OC)c2sc(N(CCCN(C)C)C(=O)c3ccc(S(=O)(=O)N4CCc5ccccc5C4)cc3)nc12,·,41*,-8,0,·,53*
COc1cccc(CN(C)C(=O)c2cc(S(=O)(=O)NC3CCCCC3)ccc2C)c1OC,92,0,3,0,·,6
CN(C)S(=O)(=O)c1ccc(Nc2ccc(-c3ccc4c(c3)OCCO4)nn2)cc1,69*,-1,0,1,4,22
COc1ccc(NC(=O)c2ccccc2NC(=O)COc2ccccc2)cc1,99,-5,3,0,-11,25
CCOc1ccc(NC(=O)CSc2nnc(C)n2CC)cc1,78*,-7,0,0,·,5
O=C(CN(CC1CCCO1)C(=O)CNS(=O)(=O)c1ccc(Cl)cc1)NC1CCCC1 (centres undefined),·,-1,8,2,·,0
Cc1cc(=O)n2nc(N3CCCC(C(=O)NCc4ccccc4)C3)sc2n1 (centres undefined),101,-3,-2,0,·,-4
C[C@H](CO)N1C[C@H](C)[C@@H](CN(C)Cc2ccc(O)cc2)OCc2cnnn2CCCC1=O,108,·,·,·,·,·
O=C(CN1C(=O)NC2(CCCC2)C1=O)OCc1cc(=O)n2cc(Br)ccc2n1,65*,-4,1,5,·,6
CNc1nnc(C(F)(F)F)s1,·,1,16*,0,·,10
COC(=O)c1ccc(Cn2c(O)c(N=NC(N)=S)c3ccccc32)o1,99,39*,4,0,·,8
COCCNC(=S)N(CCO)Cc1cc2cc3c(cc2[nH]c1=O)OCCO3,100,32*,-7,0,·,-8
SMILES,Pemphigus Ab inh,HDAC3 inh,LANA-H2B inh,GRK2 aptamer HTS,PKD1 kinase inh,VLA-4 inh
CCC[C@H]1CN(c2ccccc2)C(=O)[C@@H]1CC(=O)Nc1ccc(Br)cc1,101,·,·,·,·,·
O=C(c1ccccc1)n1nnc2ccccc21,100,96*,3,8,3,-32
CCN1/C(=C/c2cccc[n+]2C)Sc2ccc(OC)cc21,90,5,-37,1,·,-284
COc1ccccc1NC(=O)NCCc1ccccc1,111,-4,-6,2,·,-9
Cn1c(O)c(N=NC(=O)CNC(=O)c2ccccc2)c2cc(Br)ccc21,·,1,3,1,·,5
COc1cc(C(=O)OCC(=O)Nc2c(F)cccc2F)cc(OC)c1C,102,9,4,2,3,2
O=C(O)c1cc(C(=O)O)cc(-c2ccc(/C=c3/sc4nc5ccccc5n4c3=O)o2)c1,·,·,·,·,4,·
COc1ccc(C2CC(O)(c3ccccc3)Oc3cc(OC)c(OC)c(OC)c32)cc1 (centres undefined),109,41*,0,2,·,-10
Cc1ccc(S(=O)(=O)Nc2ccccc2N2CCOCC2)cc1,106,5,-13,1,·,14
CSCC(O)Cn1[nH]c(=O)c2cc(Cl)c(Cl)cc2c1=O (centres undefined),102,2,16*,0,·,0
COc1ccccc1CNC(=O)CS(=O)(=O)c1ccccc1,104,1,5,0,·,0
CCn1cc(C(=O)NCCCN2CCC(C)CC2)c(=O)c2cc(S(=O)(=O)N3CCOCC3)ccc21,106,-4,0,3,·,29
CN(C)/C(=N\S(=O)(=O)c1ccc(Br)cc1)c1ccccc1,111,-11,-8,0,·,7
Cc1ccccc1NC(=O)Cc1nc(COC(=O)CCC(=O)c2ccccc2)cs1,96,1,104*,3,·,7
N#CC1(NC(=O)COC(=O)c2nc(Cl)c(Cl)c(N)c2Cl)CCCCC1,110,2,14*,2,·,0
CC(OC(=O)CCc1ccccc1)C(=O)Nc1ccc(Cl)cn1 (centres undefined),94,9,-2,0,·,2
CC(C)CCNC(=O)C1CCN(c2nnc(-n3cccc3)s2)CC1,85,6,-2,3,-5,-4
